# This is a sample that favours compounds with a hit; in the whole collection about 3.4% have one here.
# FBW7 activator: FBW7 E3 ligase activators, primary screen, biochemical, AlphaScreen, human; F-box/WD repeat-containing protein 7 (Homo sapiens), Q969H0; AlphaScreen FBW7–phospho-cyclin E peptide binding, activator screen; normalized activity (activation), % at 26.1 µM; 650,000 compounds, 0.13% hits; AID 1259310, 2017; in the data active = normalized activity above about 1.9%;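 note: purified mutant Fbw7 with reduced substrate affinity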
# MITF primary: MITF inhibitors, primary screen, biochemical, AlphaScreen, human. Microphthalmia-associated transcription factor (Homo sapiens), O75030. inhibition, % at 2.6 µM. AID 1259374, 2018. 650,000 compounds, 0.91% hits. AlphaScreen MITF homodimerization, bead proximity signal; in the data active = inhibition above about 50%;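 note: 0% = vehicle wells with protein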
# TEAD-YAP inh: TEAD-YAP interaction inhibition, primary screen, TEAD-YAP interaction inhibitor project, luminescence, HEK-TIYL cells; TEAD-Gal4/YAP UAS-luciferase luminescence; inhibition, % at 9.12 µM; 640,000 compounds, 1.4% hits; AID 1259422, 2018; in the data active = inhibition above about 32%;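 note: 0% = median of test compound wells and 100% = reference inhibitor wells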
# GPR151 activ: activators of human GPR151, primary screen, cell-based, PathHunter beta-arrestin, luminescence. 650,000 compounds, 1% hits. activation, % at 11.2 µM. PathHunter beta-arrestin GPR151 cells. AID 1508602, 2020; in the data active = activation above about 4.9%;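 note: 0% = median of compound wells and 100% = cells with positive control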
# Target sequence (Q8TDV0 whole entry, looked up): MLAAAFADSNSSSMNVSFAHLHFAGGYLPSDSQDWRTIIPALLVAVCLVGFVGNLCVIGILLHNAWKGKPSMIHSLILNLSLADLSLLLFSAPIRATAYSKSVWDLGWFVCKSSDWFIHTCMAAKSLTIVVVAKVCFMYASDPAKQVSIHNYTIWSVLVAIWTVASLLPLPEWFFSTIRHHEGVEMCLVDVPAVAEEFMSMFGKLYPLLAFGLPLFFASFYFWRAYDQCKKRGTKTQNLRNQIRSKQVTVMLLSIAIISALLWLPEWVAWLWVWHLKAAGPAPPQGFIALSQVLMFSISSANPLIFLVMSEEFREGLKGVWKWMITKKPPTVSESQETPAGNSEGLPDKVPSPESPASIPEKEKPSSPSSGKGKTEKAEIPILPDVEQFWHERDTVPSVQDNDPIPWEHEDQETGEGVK
# * marks the source's active call; other numbers are inactive results.
SMILES,FBW7 activator,MITF primary,TEAD-YAP inh,GPR151 activ
Cc1ccc(S(=O)(=O)N2CCCOC2CNC(=O)C(=O)NC(C)C)cc1 (configuration not stated),0,-2,0,0
Cc1cccc(C(C#N)c2cc(C)nc3ncnn23)c1 (configuration not stated),2.1*,12,16,-2
COc1ccc(Cl)cc1NC(=O)C12CCC(C)(C(=O)C1=O)C2(C)C (configuration not stated),1,4,-9,0
Cc1ccc(NC(=O)CC2SC(N)=NC2=O)cc1 (configuration not stated),0,6,-7,1
NC(=S)N/N=C/c1c(O)ccc2ccccc12,0,78*,4,-1
O=C(/C=C/Nc1ccc(Br)cc1F)c1ccco1,0,-7,43*,-2
CCOc1ccccc1-n1c(=S)sc2c(=O)n(-c3ccc(C)cc3)c(SCC(=O)NCc3ccco3)nc21,0,-12,2,0
CCC1=Nc2cc(C(=O)NCCCN3CCOCC3)ccc2Sc2ccccc21,0,3,2,0
CC(C)N(CCNc1nc(Nc2ccc(-n3ccnc3)cc2)nc2c1ncn2-c1ccccc1)C(C)C,0,8,34*,2
COCC(C)n1c(C)cc(C(=O)COC(=O)c2cccc(C)c2C)c1C (configuration not stated),0,7,46*,0
COc1ccc(NC(=O)Cn2c(-c3cccc(C)c3)nc3ccccc3c2=O)cc1Cl,0,6,3,0
CC(=O)c1ccc(S(=O)(=O)N(C)CC(=O)/C=C2/N(C)c3ccccc3C2(C)C)cc1,0,4,38*,1
COc1ccc(S(=O)(=O)N(CCc2ccccc2)CC(=O)Nc2ccc(C)cc2C)cc1OC,0,-10,5,-2
CC(C)Nc1cc(NCCO)c2noc3c2c1C(=O)c1ccccc1-3,0,43,37*,-2
Cc1ccc(C)c2[nH]c(=O)c(CN(CCCO)C(=O)NCc3ccccc3)cc12,0,-6,-11,3
COc1ccc([N+](=O)[O-])cc1C1NN=C(c2ccccc2)S1 (configuration not stated),0,3,-30,4
O=C(Cn1nnc2c(cnn2-c2ccc(F)cc2)c1=O)N1CCc2ccccc21,0,5,-6,1
CC(C)C(=O)NC(c1cccc([N+](=O)[O-])c1)c1ccc2cccnc2c1O (configuration not stated),-2,54*,73*,1
CC1=NN(c2ccc([N+](=O)[O-])cc2)C(=O)/C1=C\c1ccc(C)o1,0,81*,2,3
COc1ccc(C(c2ccc3cccnc3c2O)N2CCCC2)cc1 (configuration not stated),0,19,84*,0
COc1cc(OC)cc(C(=O)c2c(N)sc3c2CCC(C)C3)c1 (configuration not stated),0,-5,54*,1
CCCNS(=O)(=O)c1c(C)cc(C)cc1C,0,-2,-5,3
COc1ccc2c(c1)c1c(n2Cc2ccccc2)CCCC1,1,16,3,0
Cc1cc(N2CCOCC2)nc2ccc(NC(=O)c3cccs3)cc12,0,1,-26,1
CC1=CCC2C(=O)N(Cc3ccccc3)C(=O)C2C1 (configuration not stated),0,-34,1,1
SMILES,FBW7 activator,MITF primary,TEAD-YAP inh,GPR151 activ
O=C(CN1C(=O)N/C(=C\c2ccc(N3CCCCC3)cc2)C1=O)Nc1ccccc1,0,23,-32,-1
Cc1ccc(OCC(=O)Nc2cccc(C(=O)O)c2)cc1,0,-10,69*,4
CC(=O)N1CCSc2cc(S(=O)(=O)Nc3ccc(C(C)C)cc3)ccc21,0,-10,-10,0
CCOc1ccc(C(=O)NC(=S)Nc2ccccc2C(N)=O)cc1Br,0,-4,-9,1
N#CC1=C(N)Oc2cc3ccccc3cc2C1c1ccc(F)cc1 (configuration not stated),0,-7,47*,3
Cc1ccc2c(Cl)cc(Cl)c(OC(=O)C3CSC4(C)CCC(=O)N34)c2n1 (configuration not stated),0,0,14,-1
CC(=O)/C=C1\N(C)c2ccccc2C1(C)C,0,10,-10,1
O=C(CNC1CCCCCC1)Nc1ccc(C(=O)N2CCCCC2)cc1,0,44,11,-1
CCc1c(C)sc(NC(=O)C2CC2c2ccccc2)c1C(N)=O (configuration not stated),0,9,33*,4
c1cnc(Nc2nc(Nc3ccc4c(c3)OCO4)c3[nH]cnc3n2)cn1,20*,15,31,-1
CN1CCN(CC(=O)N/N=C\c2ccccc2O)CC1,0,-1,6,0
FC(F)(F)c1ccccc1CN1CCC(N2CCCCC2)CC1,0,-6,19,1
CCCNc1cc(C)nc(Oc2ccccc2)n1,0,-9,80*,1
Cc1ccc(-c2noc(CCCCCN)n2)cc1,0,1,72*,1
CCOc1ccc(-c2cc(C(=O)N/N=C/c3ccccc3O)[nH]n2)cc1,0,0,50*,2
COC1CC(NC(=O)c2cnc(N3CCN(c4ncccn4)CC3)c3ccccc23)CC(OC)C1OC (configuration not stated),0,-3,72*,2
COC(=O)c1ccc(Nc2c3c(nc4ccccc24)CCC3)cc1,0,-3,46*,2
CNC(=O)c1ccccc1Nc1cc(Nc2ccc3[nH]c(=O)oc3c2)ncc1C(F)(F)F,0,11,33*,1
Cc1ccc(NC(=O)c2ccc(Cl)cc2Cl)nc1,0,-4,35*,-4
COCCOC(=O)C1=C(C)NC2=C(C(=O)CC(c3ccc(OC)c(OC)c3)C2)C1c1cccc(C)c1 (configuration not stated),0,4,43*,1
Cc1cccc(-c2nnc(SCC(=O)Nc3ccccc3F)o2)c1,0,-1,64*,0
Cc1ccccc1N=c1oc2ccccc2cc1-c1nc2ccccc2[nH]1,0,0,43*,-10
c1ccc(CN2CCC(N3CCN(C4CCCCCC4)CC3)CC2)cc1,0,21,-2,0
COc1ccc(Cl)cc1NC(=O)CSc1nc(N)cc(N)n1,0,0,-8,0
N#Cc1ccc(-c2nc(-c3c(F)cccc3F)no2)cc1,0,9,-16,2
O=C(CCl)N(Cc1cccs1)C1CCS(=O)(=O)C1 (configuration not stated),0,3,60*,-1

# Screening results (PubChem)
